# High-throughput results as filed in PubChem.
# Sampled rows, rich in hits. Any-hit rate of the full collection: about 5.1%.
# MPTP inh: blocks calcium-induced mitochondrial swelling; isolated mouse mitochondria, Ca2+ swelling absorbance, 30 min; inhibition, % at 10 µM; 1.4% of 360,000 active;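 active = inhibition of 50% or more, scaled per plate between neutral and stimulator controls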;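 also: 0% = DMSO wells given calcium and 100% = 1 mM EGTA wells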
# GRIN3A LBD mod: modulators (binders) of human NR3A ligand-binding domain | NR3A LBD differential scanning fluorimetry, Tm shift; 0% = protein alone, 100% = glycine-bound protein | Tm shift relative to glycine control, % at 25 µM | 2.5% of 340,000 active;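 active = melting temperature shift of at least 10% of the positive control shift, at one fixed dose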
# ANO1 block: blocks the mouse calcium-activated chloride channel TMEM16A | HEK293 TMEM16A/YFP iodide influx fluorescence, ionomycin | normalized B-score (activity score, 25-100; higher = stronger inhibition) at 10 µM | 1.2% of 310,000 active;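 active = ratio plate-corrected score three or more library SD toward inhibition, starting fluorescence score within five deviations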;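 also: score derived from kinetic fluorescence span divided by baseline fluorescence per well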
# Target sequence (Q8BHY3 whole entry, looked up): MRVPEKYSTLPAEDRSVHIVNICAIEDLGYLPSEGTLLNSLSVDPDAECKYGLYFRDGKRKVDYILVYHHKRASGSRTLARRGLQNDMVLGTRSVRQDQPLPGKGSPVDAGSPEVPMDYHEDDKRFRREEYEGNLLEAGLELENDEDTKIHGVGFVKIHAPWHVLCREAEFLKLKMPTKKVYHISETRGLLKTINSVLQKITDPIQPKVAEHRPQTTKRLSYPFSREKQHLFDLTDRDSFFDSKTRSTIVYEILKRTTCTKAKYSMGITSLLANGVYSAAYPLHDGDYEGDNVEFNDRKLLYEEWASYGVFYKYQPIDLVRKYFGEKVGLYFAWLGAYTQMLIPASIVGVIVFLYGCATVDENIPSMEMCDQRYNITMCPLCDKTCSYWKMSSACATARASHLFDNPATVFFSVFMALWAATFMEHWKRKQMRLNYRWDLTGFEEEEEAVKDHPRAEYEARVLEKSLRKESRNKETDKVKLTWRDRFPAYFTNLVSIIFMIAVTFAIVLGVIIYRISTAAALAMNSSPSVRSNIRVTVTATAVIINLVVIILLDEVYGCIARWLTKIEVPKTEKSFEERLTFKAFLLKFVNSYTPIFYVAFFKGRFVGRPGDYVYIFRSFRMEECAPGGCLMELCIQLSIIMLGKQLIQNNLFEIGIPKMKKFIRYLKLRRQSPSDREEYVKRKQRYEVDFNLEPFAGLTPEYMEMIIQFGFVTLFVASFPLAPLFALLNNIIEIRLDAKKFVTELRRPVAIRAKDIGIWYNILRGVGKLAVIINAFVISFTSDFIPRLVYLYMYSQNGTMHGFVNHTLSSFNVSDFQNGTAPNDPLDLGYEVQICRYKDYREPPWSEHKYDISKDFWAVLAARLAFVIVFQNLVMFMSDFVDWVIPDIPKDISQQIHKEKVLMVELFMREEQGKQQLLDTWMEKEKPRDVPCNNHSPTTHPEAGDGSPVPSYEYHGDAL
# CRFR2-BP antag: antagonists of CRF-binding protein/CRF-R2 receptor complex; 0.59% of 350,000 active; HEK293 CRF-R2/CRF-BP, CRF-induced calcium fluorescence; inhibition, % at 11.8 µM;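 active = inhibition of the ligand-induced calcium signal above about 50% at the single tested concentration, limit read from the data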
# CRFR2-BP ag: agonists of human CRF-binding protein/CRF-R2 receptor complex | HEK293 CRF-R2/CRF-BP, calcium dye fluorescence (FLIPR); percent of saturating CRF peptide response | activation, % at 13.2 µM | 0.46% of 350,000 active;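 active = activation of at least 50%, plus an integration ratio under a set limit after plate pattern correction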;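 also: plate controls were neutral control wells without compound for no effect and CRF at EC100 for full effect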
# TMEM16A act: mouse TMEM16A channel activation, primary screen. HEK293 TMEM16A/YFP-H148Q/I152L, iodide quench fluorescence; hits give low values. 0.3% of 340,000 active. B-score at 10 µM;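 active = fluorescence-ratio B-score plate-corrected deviation score at least 3 library SD below zero, with starting fluorescence score within 5 deviations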;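 also: channel opened by trigger with iodide after compound preincubation; score built on the fluorescence ratio of max minus min over baseline; more negative score means more quench and so TMEM16A activation or potentiation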
# Active calls of the source: *; i = inactive; . = no result shown; ! = a repeat was not active.
SMILES,MPTP inh,GRIN3A LBD mod,ANO1 block,CRFR2-BP antag,CRFR2-BP ag,TMEM16A act
Cc1cc(C)n2nc(C(=O)N/N=C/c3ccc(Cl)cc3)nc2n1,-2,1,i,-4,-1,i
COc1ccccc1-c1cnn2c(NCc3ccccc3)cc(C)nc12,0,10*,i,10,-2,i
Cc1ccccc1NS(=O)(=O)c1ccc(C)c(C(=O)N2CCOCC2)c1,0,-1,i,54*,1,i
CCOC(=O)N1CCN(C(=O)c2ccc(OCC)c(OCC)c2)CC1,1,10*,i,5,2,i
CC[C@]12c3[nH]c4cc(CCC(=O)N(C)C)ccc4c3CCN1C(=O)[C@@H](CC(=O)NC/C=C(\C)CCC=C(C)C)C[C@@H]2C(=O)N1CCN(C(=O)c2ccco2)CC1,0,0,.,6,0,.
CCOCCCn1c(=NC(=O)c2cccnc2)c(C(=O)OCC)cc2c(=O)n3ccccc3nc21,0,14*!,i,-16,-1,i
COc1cc2oc(=O)ccc2cc1[C@@H](O)[C@@H]1OC(C)(C)OC1(C)C,-1,0,.,8,-1,i
COc1ccc(CCn2c(C3CCCCC3)nc3c(c(=O)c4ccccc4n3C)c2=O)cc1OC,4,-1,i,-2,-7,i
CCCNC(=O)c1cc(C2CCCN(C(=O)c3ccc(OC)cc3)C2)on1 (stereo not drawn),1,.,.,.,.,.
Nc1ccc2c(c1)C/C(=C/c1ccco1)C2=O,2,-4,i,-1,10,i
CC1CN(C(=O)c2ccc(NS(=O)(=O)c3cccc(Cl)c3)cc2)CC(C)O1 (stereo not drawn),0,-1,.,-1,-1,i
CC(=O)c1sc(NC(=O)CCS(=O)(=O)c2ccc(Cl)cc2)nc1C,0,0,i,62*,-1,i
Cc1cc2nc(-c3ccc(SCC(=O)Nc4ccc(S(=O)(=O)N5CCCC5)cc4)nc3)[nH]c2cc1C,2,21*,i,30,6,i
CN1CCS/C1=C/C=C1/SC(=S)N(Cc2ccccc2)C1=O,2,-3,i,-78,36,i
O=C(Nc1ccc(Cl)cc1)Nc1ccccc1C(=O)O,-3,2,i,5,2,i
CN(C)c1ccc(NC(=O)CN2CCc3ccccc3C2)cc1,0,-1,i,-3,0,i
CC1(c2nnc(-c3ccccc3)o2)CC(c2cccc(Cl)c2)=NO1 (stereo not drawn),-2,-4,i,6,1,i
Cc1cc(C)nc(SCc2nnc(SCC(=O)Nc3ccc(Cl)c(C(F)(F)F)c3)o2)n1,36,7,100*,-36,8,i
COC(=O)CN1C(=S)N(c2ccc(Cl)cc2)C(=O)C1CC(=O)Nc1ccc(Cl)cc1 (stereo not drawn),-16,20*,i,-20,2,i
CCOc1ccc(CCN2C(=S)N([C@@H](CC(C)C)CN3CCCC3CN3C(=S)NC[C@@H]3Cc3ccccc3)C[C@@H]2CC(C)C)cc1 (stereo partly drawn),0,.,.,.,.,.
CC(NC(=O)c1ccco1)C(=O)NC(C)c1cc(F)c(Cl)cc1Cl (stereo not drawn),0,-2,i,-17,-1,i
COc1cccc(C(=O)NNS(=O)(=O)c2ccccc2)c1,2,.,.,11,1,.
CCOc1ccc(C(=O)CC(=O)C(=O)NCCc2ccc(OC)c(OC)c2)cc1,-27,25*,i,-2,-1,i
Cc1ccc(NC(=O)Cn2nnc(C(=O)NCc3cccs3)c2N)cc1F,-3,32*,i,-1,1,i
COc1ccc(NS(=O)(=O)c2ccc(C(=O)N3CCC(C)CC3)cc2)cc1,0,1,.,-9,65*,i
COc1ccc(/C=N/Nc2nc(Nc3ccccc3)nc(N3CCCC3)n2)cc1[N+](=O)[O-],-1,26*,i,-20,-1,i
COc1ccc(C2=NS(=O)(=O)N(C)C(C(=O)Nc3ccc4c(c3)OCO4)=C2)cc1,2,-4,i,14,1,i
O=C(COC(=O)c1cncc(Br)c1)NC12CC3CC(CC(C3)C1)C2,-2,.,.,.,.,.
CC1=CC2=NC(=O)/C(=C\c3cc(C)n(-c4ccccc4)c3C)C(=N)N2O1,1,-7,i,-54,-2,-4.9*
